An excerpt weighted towards active compounds, which were near 1.8% of everything screened.
Mito fusion yeast = qHTS Assay for Small Molecule Inhibitors of Mitochondrial Division or Activators of Mitochondrial Fusion. Potency, µM (titrated, usually from 46.1 µM), for the others: top-dose growth rescue (activation), actives largely listed as activators. 320,000 tested, 0.23% active. S. cerevisiae fusion-defective mutant growth rescue, CellTiterGlo 48 h; note: potency is the fitted concentration of half-maximal effect; % of control where 0% means no effect; nearly all actives have a fitted effect of over 45% in size
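S. cerevisiae fusion-defective temperature-sensitive mutants (e.g. fzo1-1, mgm1-5) grown 48 h at 37C in YPEG (ethanol/glycerol non-fermentable) medium with 23 nl compound per well; growth rescue read as CellTiterGlo luminescence.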
A-T KAP1 phos = qHTS Assay for Identifying a Potential Treatment of Ataxia-Telangiectasia; F2112 A-T fibroblasts, KAP-1 phosphorylation AlphaLISA; neocarzinostatin DNA damage 30 min before lysis; Potency, µM (series often up to 57.5 µM), for the others: top-dose activation, hits mostly activators; 320,000 tested, 0.19% active; AID 485349, 2010; note: potency is the fitted concentration of half-maximal effect; % of control where 0% means no effect; nearly all actives have a fitted effect of over 45% in size
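ATM-like activity read as KAP-1 phosphorylation via AlphaLISA donor/acceptor antibody pairs after lysis and 6 hr at 25C. Cells were ATM-null patient fibroblasts (F2112, hTERT), dosed 60 min, then exposed to the DSB inducer NCS for 30 min.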
MBNL1-CUG inh = qHTS Assay for Inhibitors of MBNL1-poly(CUG) RNA binding; Muscleblind-like protein 1 (Homo sapiens), Q9NR56; TR-FRET MBNL1-His/biotin-(CUG)12 binding, 665/545 ratio; Potency, µM (top dose mostly 57.5 µM), inactives show at the top dose activity change, negative = inhibition, hits mostly inhibitors; 280,000 tested, 0.036% active; AID 2675, 2010; active = well fitted inhibition curve with a large enough effect in the signal ratio, with a control signal flat, not every such curve was filed as active; inconclusive = small, poorly fitted or top-dose-only effect, or effect the other way, or a change in a side signal; inactive = no such curve, though single readings can be large or run the other way; the % refers to the signal ratio; note: potency is the fitted concentration of half-maximal effect; % is set by controls: 0 for no effect and ±100 for the full control effect
Target sequence (Q9NR56 whole entry, looked up): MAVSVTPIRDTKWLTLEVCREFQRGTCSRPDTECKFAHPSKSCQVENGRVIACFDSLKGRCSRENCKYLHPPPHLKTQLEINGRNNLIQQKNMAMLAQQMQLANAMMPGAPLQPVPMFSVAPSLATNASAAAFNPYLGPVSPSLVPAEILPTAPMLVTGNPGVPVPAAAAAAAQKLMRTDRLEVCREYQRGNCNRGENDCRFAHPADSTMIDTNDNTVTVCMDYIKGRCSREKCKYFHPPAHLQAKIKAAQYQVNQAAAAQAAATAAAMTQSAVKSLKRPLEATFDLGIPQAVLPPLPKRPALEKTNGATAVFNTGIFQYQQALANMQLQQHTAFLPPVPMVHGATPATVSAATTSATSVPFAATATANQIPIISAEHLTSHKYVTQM
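Compound titration spanned 92 nM–58 uM against the MBNL1-His/biotin-(CUG)12 complex. After 60 min at room temperature with 5 nM streptavidin-XL665 and 0.055 ng/ul terbium anti-His, ratiometric 665/545 nm emission (Ex 340 nm) normalized to controls.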
TCR act = Activators of T cell receptors: qHTS campaign | primary human leukocytes, anti-CD3, IL-2 HTRF, 48 h | Potency, µM (titrated, usually from 9.22 µM), for the others: at the top dose activation of IL-2 secretion, usual class: activators | 330,000 tested, under 10 active; note: % of control where 0% means no effect
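Primary human leukocytes receive a-CD3 beads and test compound and are incubated 48 hr. Secreted IL-2 is then assayed by HTRF, measuring 665nm acceptor emission after 320nm excitation of the europium donor.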
Glioma ERSR ind = qHTS for Inducers of the Endoplasmic Reticulum Stress Response (ERSR) in Human Glioma: qHTS | U87-MG GRP78 promoter luciferase reporter, 16 h | Potency, µM, for the others: at the top dose activation, hits mostly activators | 420,000 tested, 0.02% active | AID 602332, 2012; note: potency is the fitted concentration of half-maximal effect; series mostly up to about 76 µM; % of control where 0% means no effect; nearly all actives have a fitted effect of over 35% in size
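Stably transfected U87-MG glioma cells carrying a GRP78-based luciferase sensor; 16 h compound incubation. Luminescence end-point read 10 min after Bright-Glo addition at room temperature.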
ClpP mod = qHTS Assay for Activators of ClpP | 340,000 tested, 1.9% active | Potency, µM (top dose mostly 57.5 µM), for the others: top-dose activity change, negative = active | purified B. subtilis ClpP, FRET peptide cleavage, 20 min; active = well fitted falling curve with a large enough effect; inconclusive = small, poorly fitted or top-dose-only effect; inactive = no such curve, though single readings can be large or run the other way; note: potency is the fitted concentration of half-maximal effect; the source files actives as falling curves though it sought activators and does not explain the sign; nearly all actives have a fitted effect of over 65% in size
Target sequence (P80244 whole entry, looked up): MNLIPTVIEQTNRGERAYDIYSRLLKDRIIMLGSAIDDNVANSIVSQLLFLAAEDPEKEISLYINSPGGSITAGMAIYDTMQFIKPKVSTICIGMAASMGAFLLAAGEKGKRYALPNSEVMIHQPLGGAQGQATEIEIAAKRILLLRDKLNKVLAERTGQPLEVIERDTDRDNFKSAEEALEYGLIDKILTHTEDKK
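Buffer: 100 mM Tris/HCl pH8, 100 mM KCl, 0.05% low protease BSA, 2.5% glycerol, 0.01% Tween-20. ClpP 10 microg/mL final; 20 min RT; delta FRET normalized to ADEP and DMSO controls.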
* hit, by the source's call; ? = inconclusive; . = not tested or not shown; ! = not active in a repeat; [ ] = another dose, or the depositor's remark. Unless noted, calls come from the whole dose curve; as a rule, active = well fitted curve in the direction sought with a large enough effect; inconclusive = small, poorly fitted or top-dose-only effect, or another doubt; inactive = no such curve, though single readings can be large; an effect the other way counts as inactive or inconclusive.

SMILES | Mito fusion yeast | A-T KAP1 phos | MBNL1-CUG inh | TCR act | Glioma ERSR ind | ClpP mod
Cc1cc(C)c2c(c1)-c1cc(C)nn1C(c1ccc3c(c1)OCO3)N2 (configuration not stated) | -4.1% | 12.9% | 7.5% | -1.9% | -2.5% | 31.6µM*
N#C/C(=C/c1ccc(F)cc1)C(N)=S | -0.8% | 3.55µM* | 25.2% | -4.5% | -1.9% | .
Fc1ccc(N2CCN(C(c3cccs3)c3nnnn3C3CCCC3)CC2)cc1 (configuration not stated) | 1.6% | 3.1% | -9.8% | -6.9% | -3.3% | -7.2%
COc1cc(OC)c2c(C)c(Cl)c(=O)oc2c1 | -1.4% | -0.8% | 13.6% | 1.8% | -0.1% | 2.82µM*
Cc1cc2cc3c(=O)[nH]c(=O)cc-3n(CC(O)C(O)C(O)CO)c2cc1C (configuration not stated) | . | . | . | . | -8.3% | -3.2%
O=C(CCc1ccc(O)c(O)c1)N/N=C/c1ccc2c(c1)OCO2 | -1.2% | -34.0% | ? | 4.7% | 22.4µM* | -13.7%
CSCC[C@@H]1NC(=O)[C@@H](NC(=O)[C@H](CCCNC(=N)N)NC(=O)[C@H](CC(C)C)NC(=O)[C@H](CCSC)NC(=O)[C@H](CC(=O)O)NC(=O)[C@H](Cc2ccccc2)NC(=O)[C@@H](N)CC(=O)O)CSSC[C@@H](C(=O)N[C@@H](Cc2c[nH]c3ccccc23)C(=O)N[C@@H](CCC(N)=O)C(=O)N[C@@H](Cc2ccc(O)cc2)C(=O)O)NC(=O)[C@@H]2CCCN2C(=O)[C@H](CCCNC(=N)N)NC(=O)[C@H](Cc2ccccc2)NC(=O)[C@H](C(C)C)NC(=O)[C@H](CCCNC(=N)N)NC(=O)CNC(=O)[C@H](CC(C)C)NC1=O | . | . | . | . | -1.8% | .
CC(=O)Nc1ccc(C2CC(c3ccc(Cl)cc3)=NN2c2ccccc2)cc1 (configuration not stated) | 12.7% | 25.1µM* | 0.0% | -10.1% | 9.7% | 4.0%
CCOc1ccc(CN2CCNC(=O)C2CC(=O)NCc2cc(C)n(C)n2)cc1 (configuration not stated) | -0.9% | 13.0% | -7.5% | 3.8% | -3.2% | 0.5%
CN(CC(=O)Nc1ccccc1C(F)(F)F)C(=O)c1ccc(-c2ccc(Cl)cc2)o1 | 24.4% | 12.3% | . | 0.4% | -0.8% | -2.3%
Cc1nc(SCC(=O)Nc2ccc3c(c2)OCCO3)nc(C)c1C | -5.5% | 7.6% | -1.3% | 1.9% | 2.6% | 20µM*
COc1cc2nc(/C=C/c3cc(OC)c(OC)c(OC)c3)sc2cc1SC | 12.0% | 14.7% | 5.5% | -5.7%[46.1 µM] | -3.1% | -23.0%
CCN(Cc1cccc(S(=O)(=O)O)c1)c1ccc(C(=C2C=CC(=[N+](CC)Cc3cccc(S(=O)(=O)O)c3)C=C2)c2ccc(O)cc2S(=O)(=O)O)cc1 | . | . | . | . | -10.3% | -3.2%
Cc1nc2c([nH]1)C1(CCN(Cc3ccccc3)CC1)C(C#N)=C(N)O2 | 2.4% | -2.5% | 15.9% | 8.4% | -1.6% | 15.8µM*
CO[C@H]1[C@@H](O)[C@H](N)[C@@H](O[C@H]2O[C@@H]([C@H](C)N)CC[C@H]2N)[C@H](O)[C@@H]1N(C)C(=O)CN | . | . | . | . | -3.6% | .
CC1=C/C(=C\c2ccc(N(C)C)cc2)c2ccccc21 | . | . | . | . | 2.0% | 1.6%
O=C(COc1ccc(F)cc1)Nc1cc(S(=O)(=O)N2CCCCC2)ccc1N1CCCCC1 | 3.8% | 9.7% | . | 5.3% | -2.1% | 15.8µM*
O=S1(=O)C2CC3OC2(CC3c2ccc(F)cc2)CN1Cc1ccc(Cl)cc1 (configuration not stated) | . | . | . | . | -2.4% | .
Cc1ccc(OCCC(=O)NCCc2ccc(S(N)(=O)=O)cc2)cc1 | 0.7% | -4.1% | . | 3.9% | -1.2% | 12.6µM*
CC(C)c1ccc(S(=O)(=O)c2n[nH]n3c2nc(=O)c2ccccc23)cc1 | -16.0% | 0.4% | 6.5% | -2.5%[46.1 µM] | -1.9% | 25.1µM*
COc1cc2c(cc1NC(=S)Nc1cccc(C(F)(F)F)c1)oc1ccccc12 | 9.3% | -0.9% | 3.7% | 3.4% | -3.0% | 31.6µM*
Cc1nc(CN2CCN(C(=O)CC3(c4ccccc4Cl)CC(=O)N(C)C3=O)CC2)cs1 (configuration not stated) | . | . | . | . | -2.9% | .
Cc1ncc2c(c1CNC(=O)c1cncs1)CCN(C(=O)c1ccsc1)C2 | . | . | . | . | -5.2% | .
Fc1ccccc1N1CCN(C(c2ccccn2)c2nnnn2C2CCCCC2)CC1 (configuration not stated) | 12.6µM* | -4.0% | 1.9% | 1.8% | 0.0% | -4.3%
C[N+]1(C)[C@@H]2CC(OC(=O)C(O)(c3cccs3)c3cccs3)C[C@H]1[C@@H]1O[C@@H]12 (some centres not stated) | . | . | . | . | -2.3% | .
SMILES | Mito fusion yeast | A-T KAP1 phos | MBNL1-CUG inh | TCR act | Glioma ERSR ind | ClpP mod
Cc1cc(C)c2nccc(/C=C/c3ccc(N(C)C)cc3)c2c1 | . | . | . | . | -3.9% | 1.6%
O=C(CSc1ccc(-c2nc3ccccc3[nH]2)cn1)Nc1ccc2c(c1)OCCO2 | -1.3% | -2.0% | ? | . | ? | 25.1µM*
CC1(C)Cc2cccc(OCC(=O)N3CCN(c4cccc(Cl)c4)CC3)c2O1 | ? | 4.7% | . | 6.0% | -4.1% | 25.1µM*
O=S(=O)(c1ccc(NC2CCCc3ccccc32)nc1)N1CCOCC1 (configuration not stated) | 1.4% | -2.4% | 10.6% | 0.1% | 1.4% | 31.6µM*
CC(Sc1nnnn1-c1ccc(Cl)cc1)C(=O)NCC(=O)Nc1ccc(F)c(F)c1F (configuration not stated) | 6.3% | -4.2% | ? | -2.6%[46.1 µM] | -2.6% | 25.1µM*
O=C(CN1CCN(S(=O)(=O)c2ccc(F)cc2)CC1)Nc1cc(C(F)(F)F)ccc1Cl | 15.4% | -9.1% | 6.6% | 4.2% | -1.7% | -1.5%
C=C1CCN(C(C)C(=O)OCc2ccc(C)cc2)S(=O)(=O)c2ccccc21 (configuration not stated) | . | . | . | . | -3.6% | .
O=C(O)c1cc(N2C(=O)C3C4C=CC(C4)C3C2=O)ccc1NCc1cccnc1 (configuration not stated) | -1.6% | . | -22.3% | 6.9% | -0.5% | 35.5µM*
COc1ccc(-c2nc3n(c2C)Cc2ccccc2-3)cc1 | -9.4% | 22.4µM* | -2.7% | -4.3% | 1.9% | .
CCNC(=O)[C@H]1CCCN1C(=O)[C@H](CCCN=C(N)N)NC(=O)[C@H](CC(C)C)NC(=O)[C@H](CC(C)C)NC(=O)[C@@H](Cc1ccc(O)cc1)NC(=O)[C@H](CO)NC(=O)[C@@H](Cc1c[nH]c2ccccc12)NC(=O)[C@H](Cc1cnc[nH]1)NC(=O)[C@@H]1CCC(=O)N1 | . | . | . | . | -2.9% | .
O=C(CCN1CCCCCC1)Nc1ccc2c(c1)OCCO2 | -1.4% | 0.3% | -1.8% | 3.3% | -5.4% | 14.1µM*
O=Nc1c(-c2c(O)[nH]c3cc(Br)ccc23)[nH]c2ccccc12 | 1.84µM*! | -3.6% | ? | 12.8% | ? | -0.1%
Cc1ccnc(NS(=O)(=O)c2ccc(N3C(=O)C4CCCCC4C3=O)cc2)n1 (configuration not stated) | 10.5% | 1.1% | -3.1% | -0.2% | -2.3% | .
O=C(NCCc1ccccn1)C1CC12CCN(C(=O)c1ccc(F)cc1Cl)CC2 (configuration not stated) | . | . | . | . | -3.0% | .
COc1ccc2c(COC(=O)[C@@H]3CCCN3S(=O)(=O)c3ccc(Cl)cc3)cc(=O)oc2c1 | ? | -3.0% | . | 9.0% | -2.4% | 25.1µM*
O=C1CC(c2ccco2)CC2=C1C1c3ccccc3C(=O)N1c1ccccc1N2 (configuration not stated) | 3.7% | -2.7% | -5.8% | 2.2% | 28.2µM* | -0.5%
CCN(C(=O)c1cc2c(=O)n3ccccc3nc2n1CCCOC)C1CCCCC1 | -3.4% | 28.2µM* | ? | -11.1% | -3.3% | 4.2%
O=C(CCCCCN1C(=O)c2ccccc2C1=O)NCc1ccco1 | -2.3% | 0.8% | 15.3% | -1.5% | 10.2% | 17.8µM*
CCOc1nc(N=C(N)N)nc2c(C)cccc12 | 2.5% | 4.5% | 1.9% | -2.3% | -7.8% | 15.8µM*

Screening results (PubChem)
